# Source: ChEMBL document CHEMBL3988442, “University of Dundee, Small-Polar-MMV Screening Library” (2021)
# For some assays here: Results with a measured potency or affinity are listed apart.
# Tests used:
# Design in all cases: scale not given: direction of the effect not stated beside the values
# [1] = target: Protein translocase subunit SecA (Escherichia coli (strain K12)) (UniProt P10408); test: Assay to Identify E. coli SecA ATPase Inhibitors; assay type: functional; conditions: 30 µM
# [2] = target: T1, Ubiquitin-activating enzyme e1, putative (Leishmania donovani (strain BPK282A1)) (UniProt E9BSI1); test: Leishmania donovani Ubiquitin Activating Enzyme (LdE1); assay type: functional; conditions: 30 µM
# T1 sequence (whole entry): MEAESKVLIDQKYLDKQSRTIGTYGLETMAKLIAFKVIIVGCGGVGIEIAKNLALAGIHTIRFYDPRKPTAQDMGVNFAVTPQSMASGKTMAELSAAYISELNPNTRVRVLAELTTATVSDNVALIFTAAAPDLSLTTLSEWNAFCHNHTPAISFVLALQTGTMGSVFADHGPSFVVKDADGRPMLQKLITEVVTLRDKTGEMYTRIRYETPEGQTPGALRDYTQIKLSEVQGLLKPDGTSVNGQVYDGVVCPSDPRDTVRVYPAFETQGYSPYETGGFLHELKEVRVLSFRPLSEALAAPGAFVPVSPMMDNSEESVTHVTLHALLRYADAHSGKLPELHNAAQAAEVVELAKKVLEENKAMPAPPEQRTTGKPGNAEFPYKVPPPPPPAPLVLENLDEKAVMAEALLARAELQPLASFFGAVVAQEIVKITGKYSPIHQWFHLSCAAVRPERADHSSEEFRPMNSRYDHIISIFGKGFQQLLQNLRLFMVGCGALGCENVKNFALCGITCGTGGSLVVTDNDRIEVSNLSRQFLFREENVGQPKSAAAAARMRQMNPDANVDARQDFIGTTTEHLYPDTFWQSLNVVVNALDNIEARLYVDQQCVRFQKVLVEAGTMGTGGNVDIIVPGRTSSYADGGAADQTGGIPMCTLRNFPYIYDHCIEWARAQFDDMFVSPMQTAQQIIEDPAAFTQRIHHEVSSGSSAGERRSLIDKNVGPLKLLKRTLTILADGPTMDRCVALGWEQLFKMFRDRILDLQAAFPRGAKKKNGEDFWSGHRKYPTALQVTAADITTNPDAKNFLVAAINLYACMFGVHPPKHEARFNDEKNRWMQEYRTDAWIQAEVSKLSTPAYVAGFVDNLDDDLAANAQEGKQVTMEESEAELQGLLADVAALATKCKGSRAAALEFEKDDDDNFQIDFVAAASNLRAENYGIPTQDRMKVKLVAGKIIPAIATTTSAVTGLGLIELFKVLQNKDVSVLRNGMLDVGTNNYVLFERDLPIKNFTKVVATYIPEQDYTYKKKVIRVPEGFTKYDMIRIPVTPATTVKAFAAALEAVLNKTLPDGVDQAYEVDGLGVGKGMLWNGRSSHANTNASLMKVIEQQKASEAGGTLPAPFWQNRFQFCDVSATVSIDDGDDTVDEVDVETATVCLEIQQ
# [3] = target: AMP-activated protein kinase, AMPK (Homo sapiens) (UniProt P54646+O43741+P54619+Q9UGJ0+Q9Y478+Q13131+Q9UGI9); test: AMP-dependent Kinase enzyme assay. An in vitro enzyme assay that detects ADP turnover that is directly proportional to AMPK activity. This uses naive AMPK that is activated during the assay with MK-8722; assay type: functional; conditions: 30 µM
# [4] = target: Sialic acid-binding Ig-like lectin 9 (Homo sapiens) (UniProt Q9Y336); test: Hs-Siglec9 ALPHAscreen SOP 20170721; conditions: 10 µM
# [5] = tested on: Trypanosoma cruzi; test: Trypanosoma cruzi phosphomannomutase and mannose-1-phosphate guanylyltransferase assay; assay type: functional; conditions: 10 µM
# [6] = target: T2, Arginase-2, mitochondrial (Homo sapiens) (UniProt P78540); test: in vitro enzyme assay to detect the production of urea directly proportional to the activity of Arginase II; assay type: functional; conditions: 33.3 µM; also: in the data most compounds retested in dose-response had high values
# T2 sequence (whole entry): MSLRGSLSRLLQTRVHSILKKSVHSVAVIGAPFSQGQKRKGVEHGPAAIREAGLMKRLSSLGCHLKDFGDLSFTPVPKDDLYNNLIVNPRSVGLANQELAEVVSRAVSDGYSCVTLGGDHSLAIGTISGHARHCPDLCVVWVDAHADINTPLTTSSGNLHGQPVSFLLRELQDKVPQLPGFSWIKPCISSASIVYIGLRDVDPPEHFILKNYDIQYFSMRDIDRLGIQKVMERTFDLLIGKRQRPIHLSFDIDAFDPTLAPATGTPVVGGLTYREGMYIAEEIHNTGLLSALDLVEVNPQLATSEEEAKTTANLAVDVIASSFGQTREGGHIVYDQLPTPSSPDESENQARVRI
# [7] = target: T3, Proteasome subunit beta (Trypanosoma cruzi) (UniProt O96673); test: Trypanosoma cruzi proteasome chymotrypsin-like activity (TcProtChymo) assay.; also: in the data most compounds retested in dose-response had high values; assay type: functional; conditions: 9.37 µM
# T3 sequence (whole entry): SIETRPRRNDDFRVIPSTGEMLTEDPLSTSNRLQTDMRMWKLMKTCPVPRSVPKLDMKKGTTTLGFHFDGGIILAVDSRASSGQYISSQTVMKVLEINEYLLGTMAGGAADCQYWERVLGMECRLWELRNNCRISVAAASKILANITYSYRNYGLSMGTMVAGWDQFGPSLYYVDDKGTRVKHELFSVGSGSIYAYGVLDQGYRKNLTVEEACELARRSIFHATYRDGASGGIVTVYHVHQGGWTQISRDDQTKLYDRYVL
# [8] = organism: Homo sapiens; test: To identify inhibition of the IFN signalling (Jak-Stat) pathway via expression of an eGFP reporter gene under the control of an IFN-stimulated response element (ISRE) containing MxA promoter.; assay type: functional; conditions: 30 µM
# [9] = target: T4, Tyrosyl-tRNA synthetase, putative (Trypanosoma cruzi (strain CL Brener)) (UniProt Q4DSP6); test: Trypanosoma cruzi tyrosyl tRNA synthetase (TcYRS) _High Tyrosine SOP; assay type: functional; conditions: 30 µM; also: in the data most compounds retested in dose-response had high values
# T4 sequence (whole entry): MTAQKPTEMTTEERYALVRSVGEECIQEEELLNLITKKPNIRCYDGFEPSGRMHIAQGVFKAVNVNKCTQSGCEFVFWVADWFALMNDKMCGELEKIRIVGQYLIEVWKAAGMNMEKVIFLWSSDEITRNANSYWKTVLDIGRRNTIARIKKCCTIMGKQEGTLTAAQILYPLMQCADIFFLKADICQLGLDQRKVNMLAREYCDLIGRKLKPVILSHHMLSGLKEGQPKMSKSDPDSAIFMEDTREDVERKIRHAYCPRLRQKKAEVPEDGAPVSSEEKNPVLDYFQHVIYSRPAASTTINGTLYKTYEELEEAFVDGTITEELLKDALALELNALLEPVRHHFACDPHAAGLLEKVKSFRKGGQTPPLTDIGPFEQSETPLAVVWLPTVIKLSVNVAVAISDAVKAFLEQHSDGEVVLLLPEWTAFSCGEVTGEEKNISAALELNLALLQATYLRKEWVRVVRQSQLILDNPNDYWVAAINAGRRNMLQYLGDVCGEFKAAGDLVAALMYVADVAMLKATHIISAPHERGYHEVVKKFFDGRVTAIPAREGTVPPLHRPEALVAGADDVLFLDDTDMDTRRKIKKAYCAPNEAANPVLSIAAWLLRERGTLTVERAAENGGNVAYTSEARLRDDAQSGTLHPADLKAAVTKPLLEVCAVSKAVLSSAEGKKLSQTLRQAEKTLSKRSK
# [10] = target: T4, Tyrosyl-tRNA synthetase, putative (Trypanosoma cruzi (strain CL Brener)); test: Trypanosoma cruzi tyrosyl tRNA synthetase (TcYRS) SOP; assay type: functional; conditions: 30 µM
# [11] = target: Chromo domain-containing protein 1 (Saccharomyces cerevisiae (strain ATCC 204508 / S288c) (Baker's yeast)) (UniProt P32657); test: ScCHD-1 Enzyme Inhibition Assay; assay type: functional; conditions: 30 µM; also: in the data most compounds retested in dose-response had high values
# Sequence of Chromo domain-containing protein 1 (Saccharomyces cerevisiae (strain ATCC 204508 / S288c) (Baker's yeast)) (P32657 whole entry, the tested form may be a part): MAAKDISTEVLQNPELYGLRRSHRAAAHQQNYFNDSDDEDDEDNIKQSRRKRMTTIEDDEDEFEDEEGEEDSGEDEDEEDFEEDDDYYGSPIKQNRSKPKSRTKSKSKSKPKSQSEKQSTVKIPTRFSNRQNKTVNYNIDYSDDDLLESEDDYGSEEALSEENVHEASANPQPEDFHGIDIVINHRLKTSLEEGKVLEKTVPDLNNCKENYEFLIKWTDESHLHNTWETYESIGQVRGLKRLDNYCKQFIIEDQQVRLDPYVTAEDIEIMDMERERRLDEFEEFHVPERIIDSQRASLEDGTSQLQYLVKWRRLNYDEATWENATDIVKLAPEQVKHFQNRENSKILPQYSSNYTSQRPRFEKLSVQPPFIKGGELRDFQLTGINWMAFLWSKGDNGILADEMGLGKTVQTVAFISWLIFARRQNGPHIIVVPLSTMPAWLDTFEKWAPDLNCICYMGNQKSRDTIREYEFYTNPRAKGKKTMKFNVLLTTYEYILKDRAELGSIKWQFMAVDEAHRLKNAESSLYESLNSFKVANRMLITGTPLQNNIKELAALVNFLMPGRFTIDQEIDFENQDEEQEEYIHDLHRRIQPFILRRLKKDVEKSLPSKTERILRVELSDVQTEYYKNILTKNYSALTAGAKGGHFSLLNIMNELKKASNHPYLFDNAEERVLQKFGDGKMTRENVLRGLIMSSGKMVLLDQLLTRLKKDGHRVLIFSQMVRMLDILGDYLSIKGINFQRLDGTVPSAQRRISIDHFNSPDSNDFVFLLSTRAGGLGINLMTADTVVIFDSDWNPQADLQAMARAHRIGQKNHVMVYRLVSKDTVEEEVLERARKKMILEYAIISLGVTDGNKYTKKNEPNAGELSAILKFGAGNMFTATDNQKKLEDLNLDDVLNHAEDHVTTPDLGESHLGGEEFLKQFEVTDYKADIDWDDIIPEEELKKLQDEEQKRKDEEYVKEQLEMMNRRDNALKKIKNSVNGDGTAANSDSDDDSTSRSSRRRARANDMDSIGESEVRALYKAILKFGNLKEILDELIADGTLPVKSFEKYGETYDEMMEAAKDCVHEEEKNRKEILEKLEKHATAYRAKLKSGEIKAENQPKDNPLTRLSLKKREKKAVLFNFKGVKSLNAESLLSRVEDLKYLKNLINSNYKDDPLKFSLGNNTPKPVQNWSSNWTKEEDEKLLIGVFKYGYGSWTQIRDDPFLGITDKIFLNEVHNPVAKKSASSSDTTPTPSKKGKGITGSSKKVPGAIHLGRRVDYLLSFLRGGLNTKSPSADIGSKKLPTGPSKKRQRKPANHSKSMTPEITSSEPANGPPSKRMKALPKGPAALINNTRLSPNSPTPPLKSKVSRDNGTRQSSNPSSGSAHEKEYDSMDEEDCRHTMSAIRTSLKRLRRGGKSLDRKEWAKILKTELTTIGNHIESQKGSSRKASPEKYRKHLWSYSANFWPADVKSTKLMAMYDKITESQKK
# Sequence of Protein translocase subunit SecA (Escherichia coli (strain K12)) (P10408 whole entry): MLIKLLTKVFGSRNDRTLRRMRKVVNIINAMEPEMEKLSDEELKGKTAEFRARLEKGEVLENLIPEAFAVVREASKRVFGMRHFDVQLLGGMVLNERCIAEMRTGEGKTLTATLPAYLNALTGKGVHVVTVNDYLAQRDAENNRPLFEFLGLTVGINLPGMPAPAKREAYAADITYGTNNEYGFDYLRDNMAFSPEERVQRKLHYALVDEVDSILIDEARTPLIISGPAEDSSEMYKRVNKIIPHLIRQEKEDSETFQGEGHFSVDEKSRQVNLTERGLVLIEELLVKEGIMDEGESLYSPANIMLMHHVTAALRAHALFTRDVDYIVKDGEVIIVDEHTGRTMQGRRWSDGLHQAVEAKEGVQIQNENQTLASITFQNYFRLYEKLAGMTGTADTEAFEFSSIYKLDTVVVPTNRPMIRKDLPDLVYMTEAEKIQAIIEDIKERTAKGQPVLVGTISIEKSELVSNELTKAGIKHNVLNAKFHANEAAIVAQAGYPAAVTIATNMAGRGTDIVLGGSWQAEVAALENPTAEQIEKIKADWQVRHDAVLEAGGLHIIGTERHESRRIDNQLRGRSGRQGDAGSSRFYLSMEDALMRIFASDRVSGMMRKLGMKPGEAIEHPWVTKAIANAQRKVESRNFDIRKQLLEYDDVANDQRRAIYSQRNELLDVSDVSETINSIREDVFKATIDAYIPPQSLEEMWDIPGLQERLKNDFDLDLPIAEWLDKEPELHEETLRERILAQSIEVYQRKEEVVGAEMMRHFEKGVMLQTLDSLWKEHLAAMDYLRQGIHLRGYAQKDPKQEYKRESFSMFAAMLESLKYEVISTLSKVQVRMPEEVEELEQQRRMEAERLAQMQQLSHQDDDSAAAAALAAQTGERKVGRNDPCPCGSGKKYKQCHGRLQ
# Sequence of Sialic acid-binding Ig-like lectin 9 (Homo sapiens) (Q9Y336 whole entry): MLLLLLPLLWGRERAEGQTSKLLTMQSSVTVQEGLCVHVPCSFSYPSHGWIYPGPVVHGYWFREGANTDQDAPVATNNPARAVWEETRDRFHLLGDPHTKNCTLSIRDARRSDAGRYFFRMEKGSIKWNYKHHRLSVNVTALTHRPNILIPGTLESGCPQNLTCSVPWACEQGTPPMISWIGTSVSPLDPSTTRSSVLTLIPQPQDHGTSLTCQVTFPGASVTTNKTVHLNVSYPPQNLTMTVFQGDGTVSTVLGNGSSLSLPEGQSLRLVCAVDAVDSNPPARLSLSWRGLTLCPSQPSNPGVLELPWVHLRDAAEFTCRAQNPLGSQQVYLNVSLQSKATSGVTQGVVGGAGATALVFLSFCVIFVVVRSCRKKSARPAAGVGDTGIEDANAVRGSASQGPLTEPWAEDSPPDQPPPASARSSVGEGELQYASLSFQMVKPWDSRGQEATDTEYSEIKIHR
SMILES,Percent Effect [1] [%],Percent Effect [2] [%],Percent Effect [3] [%],Percent Effect [4] [%],Percent Effect [5] [%],Percent Effect [6] [%],Percent Effect [7] [%],Percent Effect [8] [%],Percent Effect [9] [%],Percent Effect [10] [%],Percent Effect [11] [%]
Cc1occc1C(=O)N1CCC2(CCCN(CC3CCC3)C2=O)C1 (configuration not stated),0.601,1.39,-1.7,8.02,2.62,11,13.3,13.6,6.32,10.3,-2.8
OC(COCc1cccs1)CN1CCC(c2ccn[nH]2)CC1 (configuration not stated),0.446,15.2,-3.7,-4.14,-8.03,3.42,8.6,16.3,-2.46,8.86,-3.55
CCN1C(=O)C2(CCOCC2)c2cc(NC(=O)c3ccco3)ccc21,-4.08,18.2,-1.2,14.7,3.64,-11,9.98,14.7,5.38,11.1,3.7
COc1cc(C)ccc1OCCC(=O)N1CCCC1Cn1cccn1 (configuration not stated),-6.85,15.8,-7.6,14.4,3.64,-1.44,0.254,1.25,5.42,13.6,-6.6
O=C(c1cccn1Cc1cccs1)N1CCCC1Cn1cccn1 (configuration not stated),-1.97,-23.7,-2.11,10.5,8.68,-4.68,8.38,-4.07,0.493,6.17,3.37
CCOCCC(=O)N1CCCC(c2ncc[nH]2)C1 (configuration not stated),-3.07,2.74,-7.86,-2.18,-5.29,6.36,4.97,11.3,2.15,7.5,-0.879
Cc1cc(S(=O)(=O)N2CCCc3cc(F)cc(F)c32)sc1C(=O)O,-9.52,-2.67,2.83,0.801,-6.33,-2.6,9.59,7.51,-14.8,-18.5,-5.34
CCCNC(=O)NC(=O)CN(CC(C)O)c1ccccc1 (configuration not stated),-3.79,10.4,2.88,-6.45,6.95,-0.632,6.22,-9.46,5.71,9.41,2.09
CCCc1nc(NCCCO)c2c(n1)c(C)nn2CC,-3.3,6.67,9.08,11.8,-1.38,-9.33,14.2,12.4,8.47,12.8,-10.1
Cc1ncccc1CNCC1CCN(CC(O)c2ccccc2)CC1 (configuration not stated),-5.43,13.9,-5.86,1.69,-0.308,-1.07,15.3,3.05,6.25,17.7,-29.1
CNc1cc(N2CCCC2CNCc2c[nH]nc2C(C)(C)C)ncn1 (configuration not stated),-3.59,0,-14.4,-4.25,-4.88,-4.17,6,-0.674,5.94,6.1,0.0939
O=C(CCCOc1ccc(F)cc1F)N1CCCC1Cn1cccn1 (configuration not stated),-7.68,15.8,-5.85,17.7,4.01,1.8,8.38,9.96,5.42,16.1,-6.65
CC1CCN(C(=O)c2ccn(COc3ccc(F)cc3)n2)CC1,-1.66,5.2,-0.0433,10.1,2.26,-5.52,25,-6.17,6.45,16.1,-3.54
Cn1cc(CN2CCCN(C(=O)c3cc(Cl)cn3C)CC2)cn1,-2.96,13.2,-8.7,-2.03,-6.39,-3.45,20.6,28,1.47,7.32,-9.82
CCOc1ccc(C2CC(=O)Nc3c2c(=O)nc2sccn32)cc1 (configuration not stated),-6.79,17.3,-2.62,8.5,1.97,-6.51,9.06,7.35,4.23,7.69,-13.3
COc1ccc(CN2CCC3(CC2)CCN(c2ncccn2)CC3)cc1,-2.42,2.7,0.552,4.9,5.57,8.6,1.29,-26.6,0,5.13,6.6
Cc1cc(C)cc(OCCC(=O)N2CCCC(n3cncn3)C2)c1 (configuration not stated),-0.911,-8.11,0.29,4.17,8.08,-5.73,-5.21,4.81,0,3.66,1.95
CC(C)Oc1ncccc1CNC(=O)c1cc[nH]n1,-3.9,8.11,0.642,2.46,-3.3,-0.802,-0.18,3.02,2.46,6.17,-2.93
Cc1ccc(-c2cc(CNC(=O)N3CCC(CO)CC3)on2)cc1,-2.94,21.6,1.9,-3.05,-4.74,-0.185,14.9,14,6.93,13.4,-4.09
CCn1cc(CN(C)S(=O)(=O)c2ccc(NC(C)=O)cc2)cn1,2.78,14.7,5.54,-0.366,-2.95,-15,7.39,18,1.06,7.69,-7.39
CS(=O)(=O)N[C@@H]1CN(C(=O)c2ccccn2)[C@@H]2CCCO[C@@H]21,-5.18,5.41,4.88,2.32,-0.489,2.87,18.4,-7.84,4.32,7.69,-0.379
O=C(Cn1cccnc1=O)NC(Cc1cccs1)c1ccccn1 (configuration not stated),-3.91,9.46,6.77,0.0436,2.57,5.8,8.27,15.5,5.38,11.7,-11.5
